Test [1] has as its target Cellular tumor antigen p53 (Homo sapiens) (UniProt P04637). The test is described as follows: Primary qHTS for small molecule compounds that upregulate eGFP-tagged delta133p53alpha (in N-terminal) cells. (AID 2060322). Further: nearly all actives have a fitted effect of over 75% in size. Further: potency means the concentration at half of the fitted maximal effect.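 On activation: 0% = DMSO vehicle and 100% = reference activator.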 Particulars: NCI-H358 eGFP-delta133p53alpha fluorescence, 24 h; activation: stronger effect = higher value. The gist of the method: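 NCI-H358 cells pre-induced 24 h with 10 ng/ml doxycycline to express N-terminal eGFP-delta133p53alpha, then dosed 24 h at 37C without doxycycline; fixed, Hoechst-stained, GFP intensity by laser scanning cytometry, normalized to DMSO (0%) and 57.5 uM 5-azacytidine (100%).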
For orientation: Quantitative high-throughput screening tests each substance at several concentrations.

The target in test [2] is Aldehyde dehydrogenase, mitochondrial (Homo sapiens) (UniProt P05091). The test is described as follows: qHTS for Inhibitors of the Aldehyde Dehydrogenase Family (ALDH2) Confirmatory screens (AID 2061303; active means well fitted inhibition curve with a large enough effect; title and protocol of this record describe different tests; further: nearly all actives have a fitted effect of over 45% in size; further: potency means the concentration at half of the fitted maximal effect; on activity change, negative = inhibition: on the % scale 0 is the no-effect control and ±100 the full control effect). The following applies: ALDH inhibition qHTS; series mostly up to 45.4 µM.
Test [3] is described as follows: qHTS for Inhibitors of the Aldehyde Dehydrogenase Family (ALDH1A2, ALDH1A3, ALDH2, ALDH3A1) (AID 2061307). Further: nearly all actives have a fitted effect of over 50% in size. On activity change, negative = inhibition: on the % scale 0 is the no-effect control and ±100 the full control effect. The following applies: ALDH inhibition qHTS; series mostly up to 50.3 µM.
The target in test [4] is Aldehyde dehydrogenase, mitochondrial (Homo sapiens) (UniProt P05091). The test is described as follows: qHTS for Inhibitors of the Aldehyde Dehydrogenase Family (ALDH2) Validation screens (AID 2061302; active means well fitted inhibition curve with a large enough effect; title and protocol of this record describe different tests;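 further: plate controls were DMSO vehicle for no effect and maximal DPI positive control response for full effect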). The following applies: ALDH inhibition qHTS; series mostly up to 42.6 µM.
Test [5] is described as follows: BET inhibitor-based combinations targeting novel dependencies in MECOM-rearranged (r) AML: HNT-34 cell line (AID 2202234). Further: nearly all actives have a fitted effect of over 35% in size. Further: potency means the concentration at half of the fitted maximal effect. Particulars: HNT-34 AML viability, CellTiter-Glo luminescence, 48 h; series mostly up to 46 µM. The gist of the method: (§1)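 First, 500 cells per well were seeded; next, drugs were pinned as 11-point doses; then plates sat 48 hr in the incubator; finally CellTiter-Glo was added and luminescence read, with AUC and Z-AUC computed.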
(In general: Cellular ATP, detected with luciferase, serves as a proxy for viable cell number.)

The target of test [6] is Aldehyde dehydrogenase, mitochondrial (Homo sapiens) (UniProt P05091). The test is described as follows: qHTS for Inhibitors of the Aldehyde Dehydrogenase Family (ALDH2) Primary screen (AID 2061308). Further: nearly all actives have a fitted effect of over 55% in size. Further: potency means the concentration at half of the fitted maximal effect.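 On activity change, negative = inhibition: plate controls were vehicle for no effect and reference inhibitor for full effect.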 Particulars: ALDH2 enzyme inhibition qHTS, 1536-well; series mostly up to 56 µM.
Test [7] addresses Retinaldehyde dehydrogenase 3 (Homo sapiens) (UniProt P47895). The test is described as follows: qHTS for Inhibitors of the Aldehyde Dehydrogenase Family (ALDH1A3) Confirmatory screens (AID 2061311). Further: nearly all actives have a fitted effect of over 60% in size. Further: potency means the concentration at half of the fitted maximal effect. On activity change, negative = inhibition: on the % scale 0 is the no-effect control and ±100 the full control effect. The following applies: ALDH inhibition qHTS; series mostly up to 46 µM.
Test [8] has the same target. The test is described as follows: qHTS for Inhibitors of the Aldehyde Dehydrogenase Family (ALDH1A3) Validation screen (AID 2061312). Further: nearly all actives have a fitted effect of over 45% in size. Further: potency means the concentration at half of the fitted maximal effect. On activity change, negative = inhibition: on the % scale 0 is the no-effect control and ±100 the full control effect. The following applies: ALDH1A3 enzyme inhibition qHTS validation, fluorescence; series mostly up to 84.7 µM.
Test [9] deals with Retinal dehydrogenase 2 (Homo sapiens) (UniProt O94788). The test is described as follows: qHTS for Inhibitors of the Aldehyde Dehydrogenase Family (ALDH1A2) Confirmation screens (AID 2061314). Further: nearly all actives have a fitted effect of over 65% in size. Further: potency means the concentration at half of the fitted maximal effect. The following applies: ALDH1A2 enzyme inhibition qHTS confirmation; series mostly up to 45.9 µM.
The target in test [10] is Retinaldehyde dehydrogenase 3 (Homo sapiens) (UniProt P47895). The test is described as follows: qHTS for Inhibitors of the Aldehyde Dehydrogenase Family (ALDH1A3) Primary screen (AID 2061315). Further: potency means the concentration at half of the fitted maximal effect.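 On activity change, negative = inhibition: plate controls were DMSO vehicle for no effect and reference inhibitor for full effect.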 The following applies: ALDH inhibition qHTS; series mostly up to 56 µM.
Test [11] deals with Aldehyde dehydrogenase 1A1 (Homo sapiens) (UniProt P00352). The test is described as follows: qHTS for Inhibitors of the Aldehyde Dehydrogenase Family (ALDH1A1) Confirmatory screens (AID 2061316). Further: nearly all actives have a fitted effect of over 65% in size. Further: potency means the concentration at half of the fitted maximal effect. The following applies: ALDH inhibition qHTS; series mostly up to 47.3 µM.
A short description of test [12]: BET inhibitor-based combinations targeting novel dependencies in MECOM-rearranged (r) AML: SET-2 cell line (AID 2202231). Further: nearly all actives have a fitted effect of over 35% in size. Further: potency means the concentration at half of the fitted maximal effect.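 On viability: plate controls were DMSO treated cells for no effect and wells without cells for full effect.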 The following applies: SET-2 AML cells viability, CellTiter-Glo luminescence, 48 h; viability: stronger effect = lower value, concentration not given here. The method in brief: (§2)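 Each compound was tested at eleven concentrations on cells seeded at 500/well. After two days' incubation, ATP-based luminescence reported viability; responses relative to DMSO and blank wells yielded AUC and cell-line-centred Z-AUC.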

A short description of test [13]: BET inhibitor-based combinations targeting novel dependencies in MECOM-rearranged (r) AML: OCI-AML3 cell line (AID 2202232). Further: nearly all actives have a fitted effect of over 35% in size. Further: potency means the concentration at half of the fitted maximal effect. The following applies: CellTiter-Glo luminescence, 48 h; Potency: OCI-AML3 viability; series mostly up to 46 µM. The method in brief:
as §2

The nature of test [14]: BET inhibitor-based combinations targeting novel dependencies in MECOM-rearranged (r) AML: UCSD-AML1 cell line (AID 2202235). Further: nearly all actives have a fitted effect of over 40% in size. Further: potency means the concentration at half of the fitted maximal effect. Particulars: UCSD-AML1 AML cells viability, CellTiter-Glo, 48 h; series mostly up to 46 µM. The gist of the method: as §1
Test [15] is described as follows: BET inhibitor-based combinations targeting novel dependencies in MECOM-rearranged (r) AML: AML-191 cell line (AID 2202236; further: nearly all actives have a fitted effect of over 35% in size; further: potency means the concentration at half of the fitted maximal effect). Particulars: AML-191 viability, CellTiter-Glo luminescence, 48 h; series mostly up to 46 µM. The method in brief:
as §2

The nature of test [16]: BET inhibitor-based combinations targeting novel dependencies in MECOM-rearranged (r) AML: AML-194 cell line (AID 2202237; further: nearly all actives have a fitted effect of over 40% in size; further: potency means the concentration at half of the fitted maximal effect). Particulars: AML-194 (MECOM-r AML) viability, CellTiter-Glo, 48 h; series mostly up to 46 µM. The gist of the method:
as §2

Test [17] in a line: BET inhibitor-based combinations targeting novel dependencies in MECOM-rearranged (r) AML: MV-4-11 cell line (AID 2202233). Further: potency means the concentration at half of the fitted maximal effect; nearly all actives have a fitted effect of over 45% in size. Particulars: MV-4-11 AML viability, CellTiter-Glo luminescence, 48 h; series mostly up to 46 µM. The gist of the method:
as §1

Several values for one entry are separate records, joined by “and”; a condition that tells them apart may be missing. Equal entries are not always repeated. Records with an inconclusive call do not appear. The source holds several records for some structures; these can differ, active in one and inactive in another. Activity calls are given as the source filed them. Unless noted, the call rests on the fitted dose curve; in most records, active means well fitted curve in the direction sought with a large enough effect; inconclusive means small, poorly fitted or top-dose-only effect, or another doubt; inactive means no such curve, though single readings can be large; an effect the other way counts as inactive or inconclusive.

Cellular tumor antigen p53 (Homo sapiens), sequence (P04637 whole entry, looked up): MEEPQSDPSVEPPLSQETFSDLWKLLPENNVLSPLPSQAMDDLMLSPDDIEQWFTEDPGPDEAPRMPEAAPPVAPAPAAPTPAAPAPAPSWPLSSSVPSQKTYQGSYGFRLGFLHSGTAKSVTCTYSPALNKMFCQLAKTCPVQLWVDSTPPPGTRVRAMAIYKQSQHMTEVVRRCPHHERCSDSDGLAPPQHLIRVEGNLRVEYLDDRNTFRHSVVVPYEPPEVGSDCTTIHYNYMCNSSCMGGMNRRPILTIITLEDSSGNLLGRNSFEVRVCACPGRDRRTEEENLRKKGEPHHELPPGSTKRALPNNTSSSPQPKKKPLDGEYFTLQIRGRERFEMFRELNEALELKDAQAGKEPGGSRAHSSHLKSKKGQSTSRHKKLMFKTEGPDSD

Turning to `C#CC(=O)N(c1ccc(OC)cc1OC)C(C(=O)NCC(=O)OCC)c1cccs1` (stereo unspecified), in [1], the Potency was 7.57 µM (active). The Potency result in test [2] and in test [3] was “inactive” throughout.
On to `O=C(Nc1nc2ccccc2n1CCN1CCOCC1)c1cccc([N+](=O)[O-])c1`, for which the activation in test [1] is 5.07% (inactive) and -24.4% (inactive). Moreover, the Potency result in [4] and in test [5] was “inactive” throughout.
For `O=c1[nH]c2cccc(N3CCN(Cc4ccc(-c5ccccc5)cc4)CC3)c2o1`, the activation in [1] is -3.82% (inactive). For the same molecule, the Potency entry in [2], in [3], in test [6], in [7], in test [8] and in [9] was “inactive” throughout. Moreover, the Potency result in test [10] and in test [11] was “inactive” each time.
As to `CCOC(=O)C1=C(O)C(=O)N(Cc2ccccc2)C1`, in test [1], the activation is -27.1% (inactive). The Potency result in [4], in [8], in [13], in test [5], in [14] and in test [15] was “inactive” throughout. In test [16], the Potency entry is “inactive”. Moreover, the viability (commonly a read-out of living cells in per cent, often relative to untreated cells) in [12] was 93.1% (inactive).
For `CCN(CC)CCOCCOC(=O)C(CC)(CC)c1ccccc1`, the activation in test [1] was -4.3% (inactive). In addition, the Potency entry in test [2], in test [3], in [6], in test [8], in test [9] and in [10] was “inactive” in each case. Also, the Potency result in test [11] is “inactive”. In addition, in [7], the activity change, negative = inhibition is -17.9% [at 0.022 µM] (inactive).
Consider `NCCc1ccc(O)c(O)c1`, for which the activation in test [1] is -4.36% (inactive) and 11.8% (inactive). The Potency result in test [4], in [8], in [14] and in test [16] was “inactive” in each case. The viability in [12] is 112% (inactive). For the same molecule, in [17], the Potency was 18.6 µM (active).
In the case of `CN1CCN(CCCN2c3ccccc3Sc3ccc(C(F)(F)F)cc32)CC1`, the activation in [1] was -19.8% (inactive) and -3.33% (inactive) and -47.4% (inactive). The Potency result in [4] and in test [14] was “inactive” throughout. The Potency in [12] is 16.6 µM (active); in [13] it was 16.6 µM (active); in test [17], 20.9 µM (active).
With `NCc1ccc(OCCCc2sc(-c3ccc4c(c3)/C(=N/Nc3nc5ccccc5s3)CCC4)nc2C(=O)O)cc1`, in test [1], the activation was 7.64% (inactive). Besides, the Potency result in [2], in test [3], in [9], in [13] and in test [16] was “inactive” in each case. Besides, the Potency in test [6] was 31.6 µM (active); in test [7] it was 14.2 µM (active); in [8], 7.08 µM (active); in [12], 0.332 µM (active); in [5], 0.166 µM (active); in [14], 0.209 µM (active).
With `COc1cc(CC2COC(c3ccc(OC4OC(CO)C(O)C(O)C4O)c(OC)c3)C2CO)ccc1O` (stereo unspecified), the activation in test [1] was -20.6% (inactive). Besides, the Potency entry in test [2], in test [3], in [6] and in test [9] was “inactive” throughout. Further, the Potency in test [7] is 11 µM (active); in test [10] it was 8.91 µM (active).
For the molecule `CCOC(=O)C1=C(C)NC(C)=C(C(=O)OCC)C1c1c(F)c(F)c(F)c(F)c1F`, the activation in [1] was 26.5% (inactive). Moreover, the Potency result in test [4] and in test [8] was “inactive” in each case.
On to `CCCCC1CCN(CCCN2C(=O)CCc3ccccc32)CC1`, for which, in test [1], the activation was -5.25% (inactive). Besides, the Potency result in test [2], in test [3], in test [6], in test [7], in test [8] and in test [9] was “inactive” each time. The Potency result in test [10] and in test [11] was “inactive” in each case.
On to `N#Cc1ccc(O[C@@H]2c3ccccc3C[C@H]2N2CCC[C@@H](N)C2)c(Cl)c1`, for which the Potency in test [1] was 30.1 µM (active). In addition, the Potency entry in test [2], in test [3], in test [6], in test [7], in [9] and in [10] was “inactive” throughout.
Turning to `CN1CCN(c2nc3cc(C(F)(F)F)ccc3n3cccc23)CC1`, the activation in test [1] was -11.1% (inactive). Further, the Potency result in test [4] and in test [8] was “inactive” each time.
On to `NC(N)=NCCC[C@H](NC(=O)c1sccc1NS(=O)(=O)c1cccc2nsnc12)C(=O)O`, for which the activation in test [1] is -11.5% (inactive). The Potency result in test [2], in test [3], in test [6], in test [7], in test [8] and in test [9] was “inactive” in each case. The Potency entry in test [10] and in test [11] was “inactive” in each case.
In the case of `NC(=O)[C@H]1CCS[C@@H]2C[C@]3(CCCN3C(=O)Cc3ccc(NC(=O)COc4ccc(Cl)cc4Cl)cc3)C(=O)N12`, the activation in [1] is 19% (inactive). For the same molecule, the Potency result in test [2], in [3], in test [6], in test [7], in [8] and in test [9] was “inactive” throughout. Moreover, the Potency result in test [10] and in [11] was “inactive” throughout. The Potency in [12] is 14.8 µM (active); in [13], 9.34 µM (active); in test [17], 7.42 µM (active); in [14] it was 7.42 µM (active); in [15] it was 5.25 µM (active); in [16] it was 6.61 µM (active).
Consider `N#Cc1ccc(C(=O)N2CCC3(CC2)N=C(N)c2c(F)ccc(F)c2N3)cn1`, for which the activation in [1] is 6.21% (inactive). Besides, the Potency entry in test [2], in [3], in test [6], in [7], in [8] and in test [9] was “inactive” throughout. The Potency result in [10] and in test [11] was “inactive” in each case.
With `COC(=O)[C@@]1(c2ccc(C)cc2)C[C@H]1CN1CCC(O)(c2ccccc2)CC1`, the activation in test [1] was 0.477% (inactive). Further, the Potency result in test [2], in [3], in test [6], in [7], in [8] and in [9] was “inactive” each time. In addition, the Potency result in test [10] and in test [11] was “inactive” each time.
For the molecule `O=C(CCN1CCN(C(=O)OCc2cc(Cl)cc(Cl)c2)CC1)c1ccc2[nH]c(=O)oc2c1`, the activation in [1] is 10.1% (inactive). Besides, the Potency in test [2] is 283 nM (active) and 5.62 µM (active); in test [3], 0.201 µM (active); in test [6] it was 0.158 µM (active); in test [7], 1.42 µM (active); in test [9], 252 nM (active) and inactive; in [11] it was 0.252 µM (active). The Potency in [13] was 18.6 µM (active); in test [17], 26.3 µM (active). For the same molecule, the Potency result in test [8] and in test [10] was “inactive” in each case. The viability in test [12] was 95.2% (inactive).
